The full list was thinned out, with hits kept by preference.
Dicer inh – inhibitors of Dicer pre-microRNA processing, primary screen, biochemical, cat-ELCCA, chemiluminescence. Endoribonuclease Dicer (Homo sapiens), Q9UPY3. cat-ELCCA pre-miR-21 Dicer processing; stronger effect = higher value. z-score at 25 µM. 47,000 tested, 6% active. AID 1347074, 2019; in the data active = z-score above about 3, passing the limit was not always enough;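 note: plate controls were vehicle for no effect and no enzyme for full effect; higher signal means more uncleaved substrate so more Dicer inhibition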
Target sequence (Q9UPY3 whole entry, looked up): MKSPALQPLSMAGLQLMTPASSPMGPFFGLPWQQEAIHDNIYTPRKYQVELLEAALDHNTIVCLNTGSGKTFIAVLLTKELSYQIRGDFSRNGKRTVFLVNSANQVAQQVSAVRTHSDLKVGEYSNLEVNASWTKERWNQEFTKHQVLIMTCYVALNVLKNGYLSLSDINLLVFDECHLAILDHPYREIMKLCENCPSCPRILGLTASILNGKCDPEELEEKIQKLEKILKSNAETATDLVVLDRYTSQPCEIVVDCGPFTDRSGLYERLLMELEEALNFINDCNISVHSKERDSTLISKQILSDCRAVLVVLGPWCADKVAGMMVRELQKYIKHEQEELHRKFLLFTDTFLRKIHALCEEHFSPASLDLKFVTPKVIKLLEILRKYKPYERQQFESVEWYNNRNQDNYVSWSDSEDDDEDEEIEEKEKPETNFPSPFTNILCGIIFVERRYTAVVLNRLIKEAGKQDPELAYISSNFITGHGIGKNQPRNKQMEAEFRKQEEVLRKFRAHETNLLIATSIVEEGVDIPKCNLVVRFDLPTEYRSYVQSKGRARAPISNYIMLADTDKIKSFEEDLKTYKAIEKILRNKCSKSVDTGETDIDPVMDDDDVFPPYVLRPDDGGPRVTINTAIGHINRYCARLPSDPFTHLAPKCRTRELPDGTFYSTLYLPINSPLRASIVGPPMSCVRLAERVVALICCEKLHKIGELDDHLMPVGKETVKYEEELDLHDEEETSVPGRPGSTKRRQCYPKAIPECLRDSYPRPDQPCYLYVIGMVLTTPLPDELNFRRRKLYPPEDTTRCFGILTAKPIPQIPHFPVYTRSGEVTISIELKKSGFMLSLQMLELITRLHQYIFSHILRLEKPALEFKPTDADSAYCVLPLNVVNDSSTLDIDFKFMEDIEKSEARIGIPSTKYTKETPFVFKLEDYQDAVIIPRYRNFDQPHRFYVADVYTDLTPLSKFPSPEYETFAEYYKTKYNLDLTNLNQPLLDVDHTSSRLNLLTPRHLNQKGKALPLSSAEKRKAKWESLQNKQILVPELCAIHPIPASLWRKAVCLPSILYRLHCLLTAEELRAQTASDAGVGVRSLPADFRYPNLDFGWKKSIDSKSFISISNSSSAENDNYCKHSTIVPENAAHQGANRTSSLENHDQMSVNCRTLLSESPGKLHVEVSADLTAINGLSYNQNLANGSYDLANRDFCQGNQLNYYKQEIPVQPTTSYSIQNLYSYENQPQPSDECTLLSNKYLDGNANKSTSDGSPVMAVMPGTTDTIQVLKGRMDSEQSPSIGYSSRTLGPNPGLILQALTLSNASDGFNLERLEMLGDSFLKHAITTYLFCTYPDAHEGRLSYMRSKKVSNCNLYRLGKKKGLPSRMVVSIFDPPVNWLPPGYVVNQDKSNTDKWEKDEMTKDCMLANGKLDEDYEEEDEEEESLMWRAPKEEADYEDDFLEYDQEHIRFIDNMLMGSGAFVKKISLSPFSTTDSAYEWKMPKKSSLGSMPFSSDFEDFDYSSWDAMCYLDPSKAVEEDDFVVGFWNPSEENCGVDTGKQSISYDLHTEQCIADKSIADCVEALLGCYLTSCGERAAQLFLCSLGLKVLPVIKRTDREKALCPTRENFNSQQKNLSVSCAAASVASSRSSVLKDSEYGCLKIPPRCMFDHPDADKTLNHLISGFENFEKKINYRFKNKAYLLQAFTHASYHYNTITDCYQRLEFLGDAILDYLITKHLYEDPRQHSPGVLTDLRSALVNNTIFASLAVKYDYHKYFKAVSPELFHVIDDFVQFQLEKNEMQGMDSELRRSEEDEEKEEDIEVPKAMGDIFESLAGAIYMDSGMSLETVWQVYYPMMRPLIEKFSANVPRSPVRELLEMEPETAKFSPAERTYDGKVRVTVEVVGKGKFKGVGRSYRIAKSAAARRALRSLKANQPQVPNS
Starred values were filed as active, the others as inactive; ! = not active in a repeat.

SMILES	Dicer inh
Nc1nonc1C(=O)NCCNC(=O)c1ccccc1Br	0.15
CC1CN(c2ccc(Br)cc2)c2nc3c(c(=O)n(CC(=O)O)c(=O)n3C)n2C1 (centres undefined)	0.47
CCOc1cc(C)c(S(=O)(=O)n2ccnc2)cc1C	-0.84
CCOc1cc(C2Nc3ccc4ccccc4c3C3=C2C(=O)CCC3)ccc1O (centres undefined)	1.7
Cn1c(C(=O)N/N=C/c2ccccc2Cl)cnc1SCc1ccc(Cl)cc1	0.03
COc1cccc(C2=NN(S(C)(=O)=O)C(c3cn(-c4ccccc4)nc3-c3ccccc3)C2)c1 (centres undefined)	-1.2
Cc1ccc2oc(-c3cccc(N)c3)nc2c1	1.5
CCOC(=O)c1cc2cc(OCc3ccccc3)ccc2n1C(=O)c1ccccc1C(=O)O	3.1*
O=C(Nc1ccccc1[N+](=O)[O-])c1ccccc1	-0.41
Cc1cc(=O)[nH]c(SCC(N)=O)n1	4.6*
CNC(=O)c1ncnnc1N(C)C(=O)NCc1ccccc1	0.99
C=CCOC(=O)C(CC(=O)O)NC(=O)OCC1c2ccccc2-c2ccccc21 (centres undefined)	-0.22
O=C(Cn1nnc(N2CCOCC2)n1)NNC(=S)Nc1ccc(F)cc1F	0.13
CC(C(=O)c1ccc(-c2ccccc2F)cc1)N1CCN(c2ccc(C(F)(F)F)cn2)CC1 (centres undefined)	-1.3
O=C1CC(c2ccccc2)Cc2nc(N3CCOCC3)ncc21 (centres undefined)	0.47
COC(=O)c1scc(C)c1NC(=S)OC	2
CCOC(=O)CC1=Nc2ccccc2NC(=O)C1	0.09
Cc1nc2n(CC(=O)c3ccccc3)c3ccccc3n2n1	-1
Nc1ccccc1SC1CC(=O)N(c2c(F)cccc2Cl)C1=O (centres undefined)	-1.7
CCc1ccc(C2C(C(=O)OCCOC)=C(C)NC3=C2C(=O)CC(c2ccc(OC)cc2)C3)cc1 (centres undefined)	0.27
COC(=O)c1cc(-c2cc(OC)ccc2OC)no1	0.69
CN(C)C(=S)Cc1ccc(Cl)cc1	0.76
c1ccc(CN2CCN(C3CCCC3)CC2)cc1	-0.01
Nc1ccc(Cl)cc1C(=O)NNC(=O)c1cccnc1Oc1ccccc1	-0.56
Cc1nnc(SCC(=O)Nc2nsc(-c3ccc(C(C)(C)C)cc3)n2)s1	1.8
SMILES	Dicer inh
CC(=O)Nc1cc(N2CC(C)CC(C)C2)c(F)cc1[N+](=O)[O-] (centres undefined)	28*
CN(NC(=O)c1ccncc1)c1ccc(C(F)(F)F)cc1[N+](=O)[O-]	-0.71
c1ccc(Nc2nc3c(s2)CCCC3)cc1	4*
CCn1ncc(CNC(=O)c2cnn3c(C(F)F)cc(-c4ccc(C)cc4)nc23)c1C	0.29
COc1ccccc1-c1nc(-c2ccc(-c3ccc(C)cc3)nc2OC)no1	-0.1
c1ccc(CNc2nc3ccccc3n2CCN2CCCCC2)nc1	3.5*
CCOc1ccc(C(Nc2ccccn2)c2ccc3ccc(C)nc3c2O)cc1C (centres undefined)	3.5*
C#CCSc1nc(COC)c(C)c(=O)[nH]1	1.6
Cc1[nH]nc(N/N=C/c2ccccc2)c1C(=O)O	0.29
Cc1ccc(N2C(=O)CSC23C(=O)Nc2ccccc23)cc1 (centres undefined)	3.8*
Cc1ccc(CN2C(=O)C(O)(CC(=O)c3ccncc3)c3cc(Cl)ccc32)cc1 (centres undefined)	5*
FC(F)(F)c1c(-c2nnnn2-c2ccccc2)cnn1-c1ccccc1Cl	-1.1
CCOC(=O)c1cnn(-c2c([N+](=O)[O-])c(C)nn2C)c1/N=C\N(C)C	-0.47
CSc1ccccc1NC(=O)Cn1c(=O)sc2ccccc21	0.36
c1ccc(-c2c(-c3ccccc3)n(Cc3ccco3)c3ncn4nc(-c5ccco5)nc4c23)cc1	5.6*
COc1ccc(Nc2nc(-c3ccncc3)cs2)cc1	0.71
COc1ccc(/C(O)=C2\C(=O)C(=O)N(CCCn3ccnc3)C2c2ccc(C)cc2)cc1 (centres undefined)	1.2
CSc1sc(C(=O)Nc2ccccc2Cl)cc1-c1nc(-c2ccc(Cl)cc2)cs1	1.1
CCN(CC)c1ncnc2c1[nH]c1ccccc12	1.9
O=C1CC(c2ccc(F)cc2)c2ccc3ccccc3c2N1 (centres undefined)	-0.44
O=[N+]([O-])c1ccsc1Oc1ccc(Cl)cc1Cl	4.2*
CCOc1ccc(C2c3c(oc4ccc(C)cc4c3=O)C(=O)N2c2nc(C)c(C(=O)OC)s2)cc1 (centres undefined)	0.53
COC(=O)c1ccc(S(=O)(=O)N2CCC(O)CC2)n1C	1.4
CCOC(=O)C(NC(=O)c1ccccc1Cl)(Nc1cccc(C)n1)C(F)(F)F (centres undefined)	1.9
CSc1sc(Br)c2c1/C(=N/OC(=O)c1ccc(Cl)cc1)CC(C)(C)C2	0.2
SMILES	Dicer inh
Cc1ccc(S(=O)(=O)NC2=NCN(Cc3ccccc3)CN2)cc1	4.6*
CCN(CC)CCNc1nc2c(c(=O)[nH]c(=O)n2C)n1Cc1ccc(Cl)cc1	-3.5
COC(=O)CSc1nc(N)nc(C)c1Cl	2.7
CC(C)(C)C1=NN2C(=N)CC(=O)N=C2S1	-1.5
CC(C)c1ccc(C2C3CCc4ccccc4C3=NN2CCO)cc1 (centres undefined)	3.1*
Cc1cc(Cl)cc(C)c1OCCn1ccnc1	1.2
O=C(N/N=C/c1ccc(C(F)(F)F)cc1)c1nc2ccccc2nc1C(F)(F)F	-0.2
Cc1ccc(S(=O)(=O)Nc2cc(S(=O)(=O)c3ccc(C)cc3)c(O)c3ncccc23)cc1	-1.3
O=C(NC(=O)C1CCCCC1)c1ccccc1O	-1.8
Cc1cc(C)c(C(=O)CC2(O)C(=O)Nc3ccc(C)cc32)c(C)c1 (centres undefined)	1.2
Cc1ccnc(Nc2nc(-c3ccc(O)c(O)c3)cs2)c1	3.9*
CN(C)C(=O)c1ccc(-c2cc(C(F)(F)F)nn2C)s1	-0.27
CCOC(=O)/C=C(\C)Nc1cccc(N/C(C)=C/C(=O)OCC)c1C	-0.68
Cn1ncc2c(Sc3cccc4ccccc34)ncnc21	-6
COc1cc2c(cc1OC)C(c1ccccc1N)=NCC2	-2.9
O=C(CSc1nc2ccccc2nc1N1CCOCC1)Nc1cccc(Br)c1	3.2*
COc1ccc(-c2csc(Nc3ncccn3)n2)cc1OC	0.07
COC(=O)Nc1ccc(S(=O)(=O)N2CCCc3ccccc32)cc1	0.04
COCCOC(=O)C1=C(C)NC2=C(C(=O)CC(c3ccccc3)C2)C1c1ccccc1F (centres undefined)	8.1
CCOc1ccc(C2Nc3ccccc3NC3=C2C(=O)CC(c2ccccc2)C3)cc1 (centres undefined)	3.6*
O=S(=O)(Nc1cc(-c2cccs2)nn1-c1ccc(F)cc1)c1ccc(-c2cc(C(F)(F)F)on2)s1	-0.08
CC12CCC(C1)C(C)(C)C2NC(=O)c1ccc(Cl)cc1 (centres undefined)	0.16
COc1cc2c(cc1OC)C(/C=C1\SC(C(=O)c3cccs3)=NN1c1ccc(C)cc1)=NCC2	0.72
O=C(Nc1cccc(-n2cccc2)c1)c1cccc2c1OCCCO2	0.47
COc1cc(C2c3c(oc4ccccc4c3=O)C(=O)N2c2ccccn2)ccc1OCCC(C)C (centres undefined)	3.5*
SMILES	Dicer inh
Cc1nn(CCC#N)c(C)c1Oc1ccc(Cl)cc1	-1.4
CC1(C)C(=O)OC(C(=O)c2ccc(-c3ccccc3)cc2)C(C)(C)C1=O (centres undefined)	-0.53
Cn1cnnc1SCCC(=O)Nc1ccccc1	-0.17
CCOc1ccc(Cl)cc1S(=O)(=O)NCc1ccccn1	0.45
COC(=O)c1c(C)oc2ccc(NS(=O)(=O)c3ccc(Br)cc3)cc12	0.56
Cc1ccc(/C(O)=C2\C(=O)C(=O)N(c3ccccn3)C2c2ccc(F)cc2)cc1 (centres undefined)	0.39
CSc1nnc(C)n1-c1ccc(OCc2ccccc2)cc1	-0.46
O=S(=O)(Cc1ccc(Cl)cc1)c1cccs1	-0.25
COc1cc(CCC(C)NCc2ccccc2)ccc1O (centres undefined)	-1.2
c1ccc2cc3[nH]c(CN4CCOCC4)nc3cc2c1	-0.55
